RORg inh – qHTS for inhibitors of ROR gamma transcriptional activity. Drosophila S2 Gal4-RORgamma UAS-luciferase reporter, 20 h. AID 2551, 2010. Nuclear receptor ROR-gamma (Mus musculus), P51450. 310,000 compounds, 5.4% hits. Potency, µM (titrated, usually from 53.6 µM), inactives show at the highest dose activity change, negative = inhibition, hits mostly inhibitors; note: potency is the fitted concentration of half-maximal effect; nearly all actives have a fitted effect of over 60% in size
Target sequence (P51450 whole entry, looked up, the tested form may be a part): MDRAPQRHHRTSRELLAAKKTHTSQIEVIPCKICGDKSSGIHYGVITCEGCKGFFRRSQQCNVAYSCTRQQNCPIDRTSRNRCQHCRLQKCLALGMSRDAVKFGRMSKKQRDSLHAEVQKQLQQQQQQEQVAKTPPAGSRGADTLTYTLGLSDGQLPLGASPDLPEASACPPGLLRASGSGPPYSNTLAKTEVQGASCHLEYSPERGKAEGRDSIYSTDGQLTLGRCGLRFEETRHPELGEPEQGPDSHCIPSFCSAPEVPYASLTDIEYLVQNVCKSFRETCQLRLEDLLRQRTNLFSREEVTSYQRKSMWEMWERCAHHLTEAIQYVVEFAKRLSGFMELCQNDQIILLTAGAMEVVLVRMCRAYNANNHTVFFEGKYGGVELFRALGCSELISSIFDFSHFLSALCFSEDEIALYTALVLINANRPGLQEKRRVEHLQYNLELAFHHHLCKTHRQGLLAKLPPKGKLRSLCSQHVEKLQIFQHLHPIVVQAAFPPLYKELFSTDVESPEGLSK
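A Gal4/UAS one-hybrid system in insect cells: metallothionein-promoter Gal4–ROR gamma fusion plus Photinus luciferase reporter. Copper sulfate 700 uM final, 20 hr ambient incubation, luminescent detection after 10 min with reagent.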
IL1B secr inh – qHTS for Inhibitors of Inflammasome Signaling: IL-1-beta AlphaLISA Primary Screen. AID 743279, 2014. activity change, % at 57.5 µM. THP-1 LPS/ATP IL-1B secretion, AlphaLISA, 16 h; stronger effect = lower value. 360,000 compounds, 4.7% hits; in the data active = activity change below about -50%; inconclusive = mostly about -30% to -49%
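Secreted IL-1B measured by AlphaLISA bead assay after 16 h compound exposure of THP-1 cells; compounds (final up to 57.5 uM) added 1 h before LPS (250 ng/mL) and ATP (1.25 mM) stimulation; lower signal means less secretion.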
VP16 counter – VP16 counterscreen qHTS for inhibitors of ROR gamma transcriptional activity; Drosophila S2 Gal4-VP16 UAS-luciferase, luminescence, 20 h; Potency, µM (top dose mostly 53.6 µM), for inactives: at the highest dose activity, negative = inhibition, hits mostly inhibitors; 310,000 compounds, 3.5% hits;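 note: Gal4-VP16 expression switched on by copper sulfate through the metallothionein promoter; potency is the fitted concentration of half-maximal effect; nearly all actives have a fitted effect of over 50% in size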
DT40 TDP1 CPT – qHTS for Inhibitors of human tyrosyl-DNA phosphodiesterase 1 (TDP1): qHTS in cells in presence of CPT; chicken DT40 Tdp1-/-;hTDP1 cells + 20 nM CPT, ATP luminescence, 48 h; Potency, µM (highest dose often 46.2 µM), for the others: at the top dose activity change, negative = growth inhibition, most hits filed as inhibitors; 420,000 compounds, 12% hits; AID 686979, 2013; note: potency is the fitted concentration of half-maximal effect; nearly all actives have a fitted effect of over 55% in size
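Chicken DT40 Tdp1-/- cells stably complemented with human TDP1 were seeded at 400 cells/well in medium containing 20 nM camptothecin, exposed to pin-transferred compounds, and grown at 37 °C for at least 48 hr. Viability was read as ATP luminescence.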
LDHA inh – qHTS assay for inhibitors of human lactate dehydrogenase; L-lactate dehydrogenase A chain (Homo sapiens), P00338; purified LDHA, NADH/diaphorase-resazurin fluorescence; stronger effect = lower value; activity change, % (values are at about 110 or 230 µM); 480,000 compounds, 0.15% hits; in the data active = activity change below about -30%; inconclusive = mostly about -25% to -30%;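 note: plate controls were DMSO wells for no effect and wells without enzyme for full effect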
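Resorufin fluorescence (ex540/em590), read at 0 and 20 min after diaphorase/resazurin addition, reports the NADH left after a 5 min room-temperature reaction of 2 nM human LDH5 with 0.06 mM NADH and 0.2 mM pyruvate.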
DT40 TDP1 no CPT – qHTS for Inhibitors of human tyrosyl-DNA phosphodiesterase 1 (TDP1): qHTS in cells in absence of CPT; AID 686978, 2013; 420,000 compounds, 15% hits; DT40 Tdp1-/- hTDP1 cells, no CPT, ATP luminescence, 48 h; Potency, µM (series often up to 46.2 µM), for inactives: at the top dose activity change, negative = growth inhibition, usual class: inhibitors; note: potency is the fitted concentration of half-maximal effect; nearly all actives have a fitted effect of over 55% in size
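Growth kinetics read by CellTiter-Glo luminescence after ≥48 hr at 37 °C. Cells: DT40 Tdp1-/- stably carrying human TDP1, 400 per well, compound exposure in the absence of CPT (DMSO vehicle).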
An asterisk follows results filed as active; u = inconclusive; x = no result given; [ ] = remark or other dose. Rows were chosen to be rich in hits. Some 18% of all compounds tested hit in one or more screens of this group. Unless noted, calls come from the whole dose curve; as a rule, active = well fitted curve in the direction sought with a large enough effect; inconclusive = small, poorly fitted or top-dose-only effect, or another doubt; inactive = no such curve, though single readings can be large; an effect the other way counts as inactive or inconclusive. Unless noted, % is set by controls: 0 for no effect and ±100 for the full control effect.

SMILES	RORg inh	IL1B secr inh	VP16 counter	DT40 TDP1 CPT	LDHA inh	DT40 TDP1 no CPT
COC(=O)C1=C(c2ccccc2OCc2ccccc2)C[C@@H]2CC[C@H]1N2C(=O)NCCCOC(C)C	x	9	x	16µM*	6	u
O=C1NC(=O)N(c2ccc(Cl)cc2)C(=O)/C1=C/c1coc2ccc(O)cc2c1=O	6%	u	1%	15µM*	-3	15µM*
CC(C)(C)c1csc(NC(=O)Nc2ccccc2)n1	u	-94*	-8%	-25%	-4	u
Cc1cccc(NC(=O)Cn2cc(C(=O)c3ccccc3)c3ccccc32)c1	x	x	x	u	-6	u
O=C1NC(=O)N(CCc2ccc(F)cc2)C(=O)/C1=C/c1ccco1	7%	-53*	2%	u	-4	u
CC(Nc1ccc([N+](=O)[O-])c2cnccc12)c1ccc(F)cc1 (stereo unspecified)	x	x	x	x	2	x
CCN(CC)C(=O)Oc1ccc2cc(Br)ccc2c1	28%	-11	21%	-30%	2	u
COc1ccc2[nH]c(C)c(CCNCc3ccc(F)cc3F)c2c1	x	x	x	x	15	x
Cc1ccc(C)c(CN2CCC(n3nnc4cc(F)ccc43)CC2)c1	22%	-23	-8%	u	-1	u
COc1cc2c(cc1OC)[C@H]1C(=O)c3ccc4c(c3O[C@H]1CO2)C[C@@H](C(C)(C)O)O4	x	19	x	15µM*	3	12µM*
COc1ccc(NC(=O)Cn2c(=O)c3cccn3c3ccccc32)cc1Cl	x	x	x	u	5	u
COC(=O)[C@H]1[C@@H](c2ccccc2)[C@@]2(c3ccccc3)Oc3ccccc3[C@@]1(O)[C@@H]2O	-13%[10 µM]	x	1%[10 µM]	x	x	x
CC(=O)OC[C@]12C[C@H](OC(=O)CC(C)C)C(C)=C[C@H]1O[C@H]1[C@H](O)[C@@H](OC(C)=O)[C@@]2(C)[C@]12CO2	0.025µM*	x	-90%	0.012µM*	x	0.0092µM*
C=C(Cl)Cl	15%	x	1%	x	x	x
COC(=O)C1=C(c2ccc(OCc3ccccc3)cc2)C[C@@H]2CC[C@H]1N2C(=O)NCCc1ccc(F)cc1	x	0	x	21µM*	0	u
O=C(CCn1c(=O)oc2ccccc21)N1CCN(C(c2ccccc2)c2ccccc2)CC1	32%	-65*	-4%	16µM*	-3	u
Cc1ccc(CCNC(=O)C2CCCN(Cc3nc(-c4cccc(Cl)c4)oc3C)C2)cc1 (stereo unspecified)	x	x	x	12µM*	-7	15µM*
CN(Cc1ccccc1)C(=O)Cn1c(=O)oc2cc(S(=O)(=O)NCc3ccccc3)ccc21	u	0	u	15µM*	0	21µM*
COc1cc(CNC2CN3CCC2CC3)cc(Cl)c1OCc1ccccc1 (stereo unspecified)	x	x	x	x	2	x
CC1(C)S[C@@H]2[C@H](N3C(=O)C(c4ccccc4)NC3(C)C)C(=O)N2[C@H]1C(=O)O (stereo partly specified)	x	x	x	3%	x	-13%
CC(C)S(=O)(=O)N1Cc2ccccc2-n2nncc2C1	x	-2	x	-1%	-1	10%
O=C1NC(=S)NC(=O)C1=Cc1cccn1-c1ccc(O)cc1	2.8µM*	-102*	8.9µM*	3.7µM*	-2	5.2µM*
CCS(=O)(=O)Nc1ccc(C2=NN(C(=O)c3ccco3)C(c3ccc(Cl)o3)C2)cc1 (stereo unspecified)	x	-63*	x	u	-7	23µM*
COc1ccccc1N1CCN(C(=O)c2cc3c(-c4ccccc4F)nn(C)c3s2)CC1	x	x	x	u	-2	6.5µM*
CSc1cccc(CNC(=O)C2CCC(=O)N(Cc3cccc(C(F)(F)F)c3)C2)c1 (stereo unspecified)	10%	-11	u	u	1	-6%
SMILES	RORg inh	IL1B secr inh	VP16 counter	DT40 TDP1 CPT	LDHA inh	DT40 TDP1 no CPT
Cc1ccc(-c2c(C)n3c4c(=O)n(C)c(=O)n(C)c4nc3n2CCO)cc1	x	x	x	0.26µM*	5	0.18µM*
O=S(=O)(c1ccc(Cl)cc1)N1Cc2cc(Br)ccc2-n2nncc2C1	x	6	x	21µM*	-4	23µM*
COC(=O)C1=C(c2cccc(C#N)c2)C[C@@H]2CC[C@H]1N2C(=O)N1CCOCC1	x	18	x	-19%	0	u
COc1ccccc1-c1nc2c(c(SCc3cccc(Cl)c3)n1)Cc1c(CO)cnc(C)c1O2	x	x	x	9.2µM*	1	18µM*
CCc1ccc2nc(N3CCC(C(=O)N4CCC5(CC4)OCCO5)CC3)sc2c1	u	-25	u	12µM*	-7	16µM*
OC(c1ccccc1)(c1ccccc1)C1CN2CCC1CC2 (stereo unspecified)	11%	-26	4%	u	-11	u
CC(=O)NCCNC(=O)c1cn(Cc2ccccc2)c2ccccc12	x	x	x	x	-2	x
Cc1cccc(-n2nnnc2C2(NC3CCCCC3)CCCCC2)c1	x	x	x	x	1	x
N#CC(C#N)=NNc1ccc(-n2ccc(C(F)(F)F)n2)cc1	5µM*	-83*	3.5µM*	2.3µM*	-1	1.6µM*
O=C(Nc1c(Cl)cccc1Cl)Oc1cccc2cccnc12	x	128	x	4.1µM*	3	4.6µM*
